{
  "source": "PubChem BioAssay (Tox21)",
  "note": "Inconclusive results are not listed. Where a call stands in place of a potency, no number is given. Calls of active or inactive are those of the source. Calls follow the shape of the dose curve; as a rule, active = well fitted cell-killing curve with a large enough effect in the repeat runs; inconclusive = weak or mixed curves; inactive = flat fitted curve, though single readings scatter. Potency is read from the fitted curve at half-maximal effect.",
  "data": [
    {"test": "qHTS RealTime-Glo MT Cell Viability Assay in HepG2 cells - 8 hour (AID 1224873); also: nearly all actives have a fitted effect of over 55% in size", "details": "RealTime-Glo luminescence; series mostly up to 76.8 µM", "excerpt": "National Center for Advancing Translational Sciences [NCATS]\nNIH Chemical Genomics Center [NCGC]\nU.S. Environmental Protection Agency [EPA]\nNational Institutes of Environmental Health Sciences [NIEHS]\nNational Toxicology Program [NTP]\nU.S. Food and Drug Administration [FDA]\nMeasure of cell viability is critical in the cell-base assay. Analysis of cell viability is necessary for the characterization of cell responses to cytotoxic drugs and environmental stress. A RealTime-Glo MT Cell Viability Assay to monitor cell viability in real time of continues cell culture during 40 hours of compound treatment was used to screen Tox21 10K library compounds in HepG2 cells. The RealTime-Glo MT Cell Viability Assay is a nonlytic, homogeneous, bioluminescent method to measure cell viability in real time using a simple, plate-based method. The assay involves adding NanoLuc luciferase and a cell-permeant prosubstrate to cells in culture. Viable cells reduce the proprietary prosubstrate to generate a substrate for NanoLuc luciferase. This substrate diffuses from cells into the surrounding culture medium, where it is rapidly used by the NanoLuc Enzyme to produce a luminescent signal. The signal correlates with the number of viable cells, making the assay well suited for cytotoxicity studies.\nTox21 Assay Protocol Summary:\nThe mixture of HepG2 cell suspension and reagents were dispensed at 600cells/6 ul/well in 1536-well tissue culture treated black solid bottom plates using a Multidrop dispenser. After the assay plates were incubated at a 37 C/5% CO2 incubator for 5 hours, 23 nL of compounds dissolved in DMSO, positive and negative controls was transferred to the assay plate by a pintool work station. The plates were incubated at 37 C for 40 hours. The luminescence intensity were measured at 0h, 8h, 16h, 24h, 32h and 40h time points using ViewLux plate reader during compound treatment.", "values": [
      {"smiles": "Cc1ccc(S(=O)(=O)NC2CCCCC2)cc1", "Potency": "inactive"},
      {"smiles": "O=c1[nH]c2ccc(S(=O)CCN3CCC(Cc4ccc(F)cc4)CC3)cc2o1", "note": "(stereo not given)", "Potency": "inactive"},
      {"smiles": "CN1C(=O)CC(C)(c2ccccc2)C1=O", "note": "(stereo not given)", "Potency": "inactive"},
      {"smiles": "CCCC1C(CC)=CC(CC)=CN1c1ccccc1", "note": "(stereo not given)", "Potency": "inactive"},
      {"smiles": "Cc1cc(O)c(C(C)C)cc1Cl", "Potency": "inactive"},
      {"smiles": "COc1cc2c(N3CCN(C(=O)Nc4ccc(OC(C)C)cc4)CC3)ncnc2cc1OCCCN1CCCCC1", "Potency": "inactive"},
      {"smiles": "CN1CCCN=C1/C=C/c1cccs1", "Potency": "inactive"},
      {"smiles": "O=C(Nc1ccc([N+](=O)[O-])cc1)Nc1ccc([N+](=O)[O-])cc1", "Potency": "inactive"},
      {"smiles": "CCCCC(=O)O[C@]1(C(=O)CO)CC[C@H]2[C@@H]3CCC4=CC(=O)CC[C@]4(C)[C@H]3[C@@H](O)C[C@@]21C", "Potency": "inactive"},
      {"smiles": "C=C(C)C(=O)OCCOC(=O)CC(C)=O", "Potency": "inactive"},
      {"smiles": "CCC(=O)OC/C=C/c1ccccc1", "Potency": "inactive"},
      {"smiles": "O=S1OCCO1", "Potency": "inactive"},
      {"smiles": "CCOC(=O)CC(=O)C(=O)OCC", "Potency": "inactive"},
      {"smiles": "O=C(O)c1cccc(O)c1", "Potency": "inactive"},
      {"smiles": "CN(C)C(=O)Nc1ccc(Oc2ccc(Cl)cc2)cc1", "Potency": "inactive"},
      {"smiles": "c1cc[c]([Bi]([c]2ccccc2)[c]2ccccc2)cc1", "Potency": "inactive"},
      {"smiles": "Cc1ccccc1N1C(=O)c2cc(S(N)(=O)=O)c(Cl)cc2NC1C", "note": "(stereo not given)", "Potency": "inactive"},
      {"smiles": "C[Si]1(C)O[Si](C)(C)O[Si](C)(C)O1", "Potency": "inactive"},
      {"smiles": "C(=C\\c1ccccc1)/CN1CCN(C(c2ccccc2)c2ccccc2)CC1", "Potency": "inactive"},
      {"smiles": "Fc1c(F)c(F)c(Br)c(F)c1F", "Potency": "inactive"},
      {"smiles": "CC1CN(c2cc3c(cc2F)c(=O)c(C(=O)O)cn3-c2ccc(F)cc2F)CCN1", "note": "(stereo not given)", "viability change, negative = cytotoxic": "1.58% [at 6.97 µM] (inactive)"},
      {"smiles": "COC(=O)c1cc(Cl)ccc1NS(=O)(=O)C(F)(F)F", "Potency": "inactive"},
      {"smiles": "CCOC(=O)C(C)Oc1ccc(Oc2nc3ccc(Cl)cc3o2)cc1", "note": "(stereo not given)", "Potency": "15.5 µM (active)"},
      {"smiles": "O=C(c1ccc(O)cc1)c1ccc(Cl)cc1", "Potency": "inactive"},
      {"smiles": "COC(OC)(C(=O)c1ccccc1)c1ccccc1", "Potency": "inactive"},
      {"smiles": "NCC1CCCC(CN)C1", "note": "(stereo not given)", "Potency": "inactive"},
      {"smiles": "CCCCCCCCCCCC[N+](C)(C)CC(=O)[O-]", "Potency": "inactive"},
      {"smiles": "CO[C@@]12[C@H](COC(N)=O)C3=C(C(=O)C(C)=C(N)C3=O)N1C[C@@H]1N[C@@H]12", "Potency": "1.34 µM (active)"},
      {"smiles": "C=CCNc1nc(NCC=C)nc(N2CCN(C(c3ccc(F)cc3)c3ccc(F)cc3)CC2)n1", "Potency": "inactive"},
      {"smiles": "c1ccc(COCc2ccccc2)cc1", "Potency": "inactive"},
      {"smiles": "CCOC(=O)[C@@H](C)Oc1ccc(Oc2nc3ccc(Cl)cc3o2)cc1", "Potency": "7.76 µM (active)"},
      {"smiles": "CCOC(=O)N1CCC(n2c(=O)[nH]c3cc(Cl)ccc32)CC1", "Potency": "inactive"},
      {"smiles": "CC(=O)CC(c1ccc([N+](=O)[O-])cc1)c1c(O)c2ccccc2oc1=O", "note": "(stereo not given)", "Potency": "inactive"},
      {"smiles": "C[N+]1(C)CCC(=C(c2ccccc2)c2ccccc2)CC1", "Potency": "inactive"},
      {"smiles": "Cc1nc2ccccn2c(=O)c1CCN1CCC(C(=O)c2ccc(F)cc2)CC1", "Potency": "inactive"},
      {"smiles": "Oc1cc(O)c(Cl)cc1Cl", "Potency": "inactive"},
      {"smiles": "CC(=O)OCC(=O)[C@@]12OC(C)(C)O[C@@H]1C[C@H]1[C@@H]3C[C@H](F)C4=CC(=O)C=C[C@]4(C)[C@@]3(F)[C@@H](O)C[C@@]12C", "Potency": "inactive"},
      {"smiles": "CC(=O)N(c1onc(C)c1C)S(=O)(=O)c1ccc(N)cc1", "Potency": "inactive"},
      {"smiles": "Cc1nccn1-c1ccc(Sc2cccc(C3(C(N)=O)CCOCC3)c2)cc1", "Potency": "inactive"},
      {"smiles": "C=CC(=O)NCOCC(C)C", "Potency": "inactive"}
    ]}
  ]
}
